Test results as given in PubChem BioAssay (NCATS).
Results filed as inconclusive are left out. Activity calls are given as the source filed them. The call rests on the fitted dose curve; in most records, active means well fitted cell-killing curve with a large enough effect; inconclusive means small, poorly fitted or top-dose-only effect; inactive means flat fitted curve, though single readings scatter.

Assay: qHTS of pediatric cancer cell lines to identify multiple opportunities for drug repurposing: Primary screen for TC32 cells (AID 1347089); further: nearly all actives have a fitted effect of over 60% in size
Settings: TC32 Ewing sarcoma viability, CellTiter-Glo luminescence, 48 h; series mostly up to 45.8 µM; activity change, negative = cytotoxic: at the top concentration
In short: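 TC32 cells, 500-1,000/well in growth medium, compound-treated 48 h at 37 °C; viability from CellTiter-Glo luminescence. Primary screen: MIPE 11-point (0.78 nM–46 µM final), NPC 8-point (0.59 nM–46 µM final); confirmatory at 11-point dilutions.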
On the % scale 0 is the no-effect control and ±100 the full control effect; potency means the concentration at half of the fitted maximal effect.

Row | Compound | Potency | activity change, negative = cytotoxic
1 | CCN1CCN(Cc2ccc(-c3cc4c(N[C@H](C)c5ccccc5)ncnc4[nH]3)cc2)CC1 | 0.117 µM (active) | –
2 | CCc1c2c(nc3ccc(O)cc13)-c1cc3c(c(=O)n1C2)COC(=O)[C@]3(O)CC | 0.0083 µM (active) | –
3 | CNC(=O)c1ccc(N2C(=S)N(c3cnc(C#N)c(C(F)(F)F)c3)C(=O)C23CCC3)cc1F | – | 4.95% (inactive)
4 | Cc1ccc(C(=O)Nc2cccc(C(F)(F)F)c2)cc1-c1ccc2nc(NCCN3CCOCC3)ncc2c1 | 18.6 µM (active) | –
5 | CCc1cc2c(cc1N1CCC(N3CCOCC3)CC1)C(C)(C)c1[nH]c3cc(C#N)ccc3c1C2=O | – | -14.9% (inactive)
6 | CN1CCN(c2ccc3nc(-c4c(N)c5c(F)cccc5[nH]c4=O)[nH]c3c2)CC1 | 14.7 µM (active) | –
7 | Clc1cccc(-c2nnnn2Cc2cccnc2)c1Cl | – | 13.5% (inactive)
8 | COc1cc(C)c(Sc2cnc(NC(=O)c3ccc(CNC(C)C(C)C)cc3)s2)cc1C(=O)N1CCN(C(C)=O)CC1 (stereo not drawn) | 7.39 µM (active) | –
9 | CN1CCN(Cc2ccc(NC(=O)Nc3ccc(Oc4cc(NC(=O)C5CC5)ncn4)cc3)cc2C(F)(F)F)CC1 | 0.294 µM (active) | –
10 | CC(C)c1ccccc1Cc1cc(C(=O)Nc2ccc(S(=O)(=O)c3ccccc3C(C)(C)C)cc2)c(O)c(O)c1O | – | -2.26% (inactive)
11 | O=C(c1cncc(Br)c1)N1CCC(N2CCCC2)CC1 | – | 4.83% (inactive)
12 | CNC(=O)c1ccccc1Nc1nc(Nc2ccc(N3CCOCC3)cc2OC)ncc1Cl | 3.3 µM (active) | –
13 | Nc1nc(NCCNc2ncc(-n3ccnc3)c(-c3ccc(Cl)cc3Cl)n2)ccc1[N+](=O)[O-] | – | 3.27% (inactive)
